# Measured values as given in PubChem BioAssay.
# The source made the active and inactive calls.
# Tested on: PRMT1 (protein arginine N-methyltransferase 1)
# Assay: small molecules binding arginine methyltransferase PRMT1 – biochemical, small-molecule microarray, 635 nm fluorescence, primary screen (AID 1088);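 further: binding of Prmt1 protein to compounds spotted on small-molecule microarray slides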
# Conditions: higher = more signal
row,SMILES,composite z-score
1,CC(C)C[C@@H]1NC(=O)[C@H]2C[C@@H](C(=O)O)[C@@H](c3ccc(O)cc3)N2C1=O,0.879
2,O=C1O[C@@H](c2ccccc2)[C@@H](c2ccccc2)N2[C@@H](c3ccccc3OCCO)[C@]3(C(=O)Nc4ccc(C#CCCO)cc43)[C@@H](C(=O)O)[C@H]12,1.54
3,CO[C@H]1COC(=O)[C@H](C)COC(=O)CC=C[C@@H](C)[C@H](OC)COC(=O)CC=C[C@@H]1C,0.438
4,C=CCC(OC(C)=O)[C@@H]1[C@@H](N(Cc2cc3ccccc3o2)C(=O)Cc2ccc(F)cc2)c2cc(OCCCO)ccc2N1C(=O)Cc1ccc(OC)cc1 (some centres not stated),-1.46
5,CO[C@@H]1COC(=O)[C@H](C)NC(=O)[C@@H](C)COC(=O)CCC[C@H]1C,1.27
6,CC(C)(C)OC(=O)CC[C@]1(C(N)=O)COC(c2ccc(OCCCO)cc2)=N1,1.09

# Tested on: not listed separately
# Assay: growth effects on S. cerevisiae YJM789 – YJM789 clinical isolate, OD600, 24 h, basal, primary screen (AID 1089);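 further: growth of clinical yeast isolate S. cerevisiae YJM 789 seeded 1000 cells per well; test concentration not given here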
# Conditions: higher = more signal, called active from +8 up or from −8 down
row,SMILES,z-score
1,CCOC(=O)[C@H](Cc1ccccc1)NC(=O)CCC1CC(OC(=O)NCc2ccc3c(c2)OCO3)CC2(CCCC(COC(=O)NCc3cccc(C(F)(F)F)c3)O2)O1 (some centres not stated),-0.594 (inactive)
2,CC(=O)OC[C@H]1O[C@@H](ON=C[C@@H](C)[C@H](OCc2ccccc2)C(C)C)[C@H](OC(C)=O)[C@@H](OC(C)=O)[C@@H]1OC(C)=O,0.475 (inactive)
3,O=C1[C@H]2[C@H]3[C@H](O)[C@H](O)CC(=NOCc4ccccc4)[C@H]3CC[C@H]2C(=O)N1C[C@@H]1CCCO1,-0.139 (inactive)
4,CO[C@@H]1COC(=O)[C@@H]2CCCN2C(=O)[C@@H](C)COC(=O)[C@H](COCc2ccccc2)NC(=O)CC=C[C@H]1C,0.953 (inactive)
5,C=C(/C(=C/C[C@H](OC(C)=O)c1ccc(OCCO)cc1)c1cnc2ccccc2c1)C(C)C,-1.75 (inactive)
6,COC(=O)CC=C[C@@H](C)[C@H](OC)c1ccccc1Br,0.703 (inactive)
7,COc1ccccc1CN1C(=O)c2ccccc2[C@@H](C(=O)NCC(F)(F)F)[C@@H]1c1ccc(CO)cc1,0.21 (inactive)
8,O=C1[C@H]2[C@H]3[C@H](O)[C@H](O)CC(=NO[C@@H]4O[C@H](CO)[C@@H](O)[C@H](O)[C@H]4O)[C@H]3CC[C@H]2C(=O)N1C1CCCCC1,-0.546 (inactive)
9,CC(C)=CCCC(C)=CCON=C1C[C@@H](O)[C@@H](O)[C@@H]2[C@@H]3C(=O)N(C[C@@H]4CCCO4)C(=O)[C@@H]3CC[C@@H]12,-0.224 (inactive)
10,C=CC[C@@H]1C=C[C@H](ON=C2c3cc(OC)ccc3O[C@H](c3cccc(OC)c3)[C@H]2O)[C@@H](CO)O1,-0.39 (inactive)
11,CCc1cc2c(nc1CC)CCN(CCC(C)=NOC[C@@H](O)COCc1ccco1)C2,-0.907 (inactive)
12,CCN1C(=O)[C@H]2[C@H]3[C@H](O)[C@H](O)CC(=NOC(C)CN4CCCCc5nc(C)c(C)cc54)[C@@H]3CC[C@H]2C1=O (some centres not stated),0.12 (inactive)
13,COCCOC(=O)N1C(=O)[C@@]2(c3cc(C#CC4(O)CCCCCC4)ccc31)[C@H](c1ccc(OCCO)cc1)N1[C@H](c3ccccc3)[C@H](c3ccccc3)OC(=O)[C@H]1[C@@H]2C(=O)NC[C@H](O)c1ccccc1,2.19 (inactive)
14,CC1CC/C=C\[C@H]2OC34C=CCN(C(C)C)C(=O)[C@H]3N(CCCO)C(=O)[C@@H]4C2C(=O)O1 (some centres not stated),-1.36 (inactive)
15,CCCNC(=O)OC[C@H]1O[C@H](CCON=CC[C@@H]2C=C[C@H](OC(C)=O)[C@@H](COC(C)=O)O2)C=C[C@@H]1Oc1ccc(OC)cc1,-0.704 (inactive)
16,Cc1ccc(S[C@]2(C(=O)O)CC(=O)N(Cc3ccccc3)[C@@H]2c2ccc(CO)cc2I)cc1,-0.866 (inactive)
17,CC(=O)C[C@H](O)[C@@H](NC(=O)OC(C)(C)C)C(C)C,-0.498 (inactive)
18,COC(=O)C1=CCC(c2cccc(Cl)c2)O1 (configuration not stated),-1.6 (inactive)
19,COCCCNC(=O)[C@@]1(CCS(=O)(=O)c2ccccc2)N=C(c2ccc(OCCCO)cc2)O[C@H]1c1ccccc1,-0.67 (inactive)
20,O=C(NN=C1C[C@@H](O)[C@@H](O)[C@@H]2[C@@H]3C(=O)N(c4cccc(Oc5ccccc5)c4)C(=O)[C@@H]3CC[C@@H]12)OCc1ccccc1,0.909 (inactive)
21,CCOC(=O)NN=C1C[C@@H](O)[C@@H](O)[C@@H]2[C@@H]3C(=O)N(C[C@@H]4CCCO4)C(=O)[C@@H]3CC[C@@H]12,0.822 (inactive)
